# Test results reported in PubChem BioAssay (NCI).
# Where “and” joins values, the source holds several entries; their conditions need not be identical. Equal values may be shown once. This is part of a sample that, as a whole, favours compounds with a hit. Of some 83,000 tested, about 20% had one in any assay.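 Percent growth is the endpoint: 0 to 100 indicates growth inhibition (40 means 60% inhibition), 0 means no net growth, and negative values indicate cell death.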 Calls of active or inactive are those of the source. The calls were made as follows: active = growth percent below 10; inactive = the rest.
# Test system: MDA-MB-468 breast
# Experiment: NCI-60 one-dose screen, 48 h (100 = growth as untreated, 0 = no growth, -100 = all killed)
# Settings: 10 µM unless noted
row,SMILES,growth
1,Cc1cc([C@@H](C)Nc2ccccc2C(=O)O)c2nc(N3CCOCC3)cc(=O)n2c1,9.76% (active)
2,N#Cc1c(-c2ccccc2)cc(-c2c[nH]c3ccccc23)nc1-c1c[nH]c2ccccc12,93% (inactive)
3,O=C1/C(=C\c2ccc(F)cc2)CN(C(=O)c2ccc([N+](=O)[O-])cc2)C/C1=C\c1ccc(F)cc1,0.822% (active)
4,COc1cc(/C=N/Nc2nc(-c3ccc(F)cc3)c(C#N)c(N3CCOCC3)n2)ccc1O,87.4% (inactive)
5,O=C(c1ccc(/C=C/c2n[nH]c3ccccc23)cc1)N1CCNCC1,65.9% (inactive)
6,COc1ccc(/C=C/C(=O)/C=C(/C=C/c2ccc(OC)c(OC)c2)OB(F)F)cc1OC,45.6% (inactive)
7,Cc1cc(Cl)c2ccc(N(C)C)cc2n1,94.3% (inactive)
8,CC(C)=CCc1c(O)c(CC=C(C)C)c2c(c1O)C(=O)C1=C[C@@H]3C[C@H]4C(C)(C)O[C@@](C/C=C(\C)C(=O)O)(C3=O)[C@@]14O2,-45.1% (active)
9,CCO/C=N/C1=C(C#N)C(c2ccc(Cl)cc2)c2c(c3ccccc3n(C)c2=O)O1 (stereo not given),54% (inactive)
10,Cc1cc2nc(-c3ccccc3)c(-c3ccccc3)nc2cc1C,106% (inactive)
11,COc1ccc(NC(=O)c2sc3nc(C)c(C(=O)CCc4cccc(OC)c4)cc3c2N)cc1,29.6% (inactive)
12,O=C1/C(=C/c2ccccn2)SC(=S)N1N1CCOCC1,101% (inactive)
13,CCO/C=N/C1=C(C#N)C(c2ccc(F)cc2)c2sc3c(C)cccc3c2O1 (stereo not given),6% (active)
14,CCn1c(SCC(=O)c2ccc(Br)cc2)nnc1-c1ccncc1,108% (inactive)
15,CCCCC(CC)CN=C(N)NC(N)=NCCCCCCN=C(N)NC(N)=NCC(CC)CCCC (stereo not given),-85.7% (active)
16,CCCCCC(=O)Oc1ccc(/C(=C(/C)Cc2ccc(OC)cc2)c2ccc(OCCCN(C)C)cc2)cc1,56.4% (inactive)
17,CC1(C)COC(=S)N1,99.5% (inactive)
18,O=C(N/N=C(\CS(=O)(=O)c1ccccc1)c1cc2cc(Br)ccc2oc1=O)c1ccccc1,109% (inactive)
19,COc1cccc(-c2nc3sccn3c2-c2ccnc(NCCCNS(=O)(=O)c3ccccc3)c2)c1,1.62% (active)
20,CC(C)NCC(O)c1ccc(O)c(O)c1 (stereo not given),89.3% (inactive) and 104% (inactive) and 97.9% (inactive)

row,SMILES,growth
1,CN(C)CCCC1(c2ccc(F)cc2)OCc2cc(-c3ccc4cc[nH]c4c3)ccc21 (stereo not given),-27.1% (active)
2,CC(C)(C)OC(=O)N1CCN(CCn2cc(C(F)(F)F)c3c(Cl)ncnc32)CC1,19.4% (inactive)
3,CN1C(=O)N(C)C2(c3ccccc3)N(CC(=O)Nc3ccccc3O)C(=O)NC12c1ccccc1 (stereo not given),104% (inactive)
4,CC1=CC(C)(C)Nc2ccc(Cc3ccc4c(c3)C(C)=CC(C)(C)N4)cc21,-12.4% (active)
5,N=C(N)c1ccc(-c2ccc(-c3ccccc3)o2)o1,14.3% (inactive)
6,Cc1cc(N/N=C/c2ccccn2)nc2ccccc12,-13.3% (active)
7,Fc1ccc(N/N=C/c2ccc(-n3cccn3)cc2)cc1,121% (inactive)
8,CNCC[C@H](Oc1cccc2ccccc12)c1cccs1,82% (inactive)
9,Cn1cc(-c2nonc2-c2cn(C)c3ccccc23)c2ccccc21,30.3% (inactive)
10,N#C/C(C(=O)c1ccccc1)=C1/C(=O)Nc2ccc(Br)cc21,102% (inactive)
11,CC12CC(C#N)CCC1O2 (stereo not given),111% (inactive)
12,Clc1ccc(-c2nc(Br)cn3ccnc23)cc1,78.9% (inactive)
13,C=C(C)[C@@H]1CC[C@]2(C)[C@H](CC=C3[C@@H]4C[C@](C)(C(=O)N5CCN(C)CC5)CC[C@]4(C)CC[C@]32C)[C@@]1(C)CCC#N,38.3% (inactive)
14,COc1cccc(Oc2ccccc2NC(=O)CNC(=O)c2cccc3ccccc23)c1,12.1% [5 µM] (inactive)
15,O=S1(=O)NCCN1CCNc1nccc(-c2c(-c3cccc(O)c3)nc3sccn23)n1,96.8% (inactive)
16,CCn1c(CN2CCN(Cc3ccccc3)CC2)nc2cc(NC(=O)c3cccs3)ccc21,-86.6% (active)
17,CC(C)(C)c1ccc(O)c(CNC2CCCCC2)c1,87% (inactive) and 87.7% (inactive)
18,Cn1ccc2c(c1=O)C(=O)c1nccc3c1c-2nc1ccccc13,-84.6% (active)
19,CNc1cc(C(=O)O)nc(NC)n1,95.5% (inactive)
20,Brc1ccccc1Cn1c(-c2cncs2)nc2ccccc21,61.8% (inactive)
